Shown are actives, neighbours in structure and some others; about 6.5% of the full set was active somewhere.
Abs 340nm: compound light absorbance at 340 nm, profiling panel, artefact control, biochemical, MLSMR library, data from PS, PMK, MK assays; compound absorbance at 340 nm, fold over control; fold change at 10 µM; 65,000 tested, under 10 active; AID 708, 2007;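 active means at 10 µM dose, initial 340 nm absorbance at least 2 fold that of control wells; inactive means change under 2 fold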;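 further: initial absorbance extrapolated from kinetic A340 decline of NADH oxidation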
Fluor 339 460: intrinsic fluorescence of library compounds, ex339/em460 – biochemical, MLSMR library, data from DPM-DC assay, artefact control, profiling panel. AID 709, 2007. 65,000 compounds, 5.5% hits. compound autofluorescence, ex339/em460 nm, NADH buffer; active compounds read high; 1 = no-compound wells, NADH background. fluorescence fold increase at 10 µM;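 active means at 10 µM, mean starting fluorescence two-fold or more over control wells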;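 further: signal is the first read of a kinetic run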
MK inhibit: S. pneumoniae MK inhibitors, primary screen, biochemical, PK/LDH-coupled NADH absorbance | inhibition, % at 10 µM | mevalonate kinase [Streptococcus pneumoniae D39] | 65,000 compounds, 0.48% hits | AID 555, 2006 | purified MK, PK/LDH-coupled NADH absorbance 340 nm;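 active means ranked among the strongest by inhibition in the single 10 µM screen, a fixed top-ranked set picked for dose follow-up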
DPM-DC inhibit: S. pneumoniae DPM-DC inhibitors, primary screen, biochemical, PK/LDH-coupled NADH fluorescence | 65,000 compounds, 0.49% hits | purified DPM-DC | diphosphomevalonate decarboxylase (Streptococcus pneumoniae D39) | calls only at 10 µM;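 active means the 320 compounds with the highest percent inhibition in the single-dose primary screen, excluding strongly autofluorescent ones, cut at about 32% in these data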;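 further: kinetic rate of NADH fluorescence loss reporting ADP formed by the decarboxylase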
NADH coupling: inhibitors of PK/LDH coupling enzymes, profiling panel, artefact control, biochemical, MLSMR library; coupled PK/LDH NADH assays, four targets; IC50, µM (top dose mostly 10 µM); 65,000 compounds, 0.02% hits; AID 774, 2007;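 active means single-dose screening hits from any of four coupled enzyme assays that gave an IC50 when retested across doses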;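 further: the DPM-DC format reads NADH fluorescence rather than 340 nm absorbance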
PMK inhibit: S. pneumoniae PMK inhibitors, primary screen, biochemical, mevalonate pathway, pilot trial included | phosphomevalonate kinase (Streptococcus pneumoniae D39) | purified PMK, PK/LDH-coupled NADH absorbance 340 nm | inhibition, % at 10 µM | 65,000 compounds, 0.49% hits;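 active means top-ranked compounds by inhibition in the single 10 µM screen, taking a fixed number of the strongest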
Numbers stand for hits; – = inactive; · = not tested or not shown; + = active, no number; [ ] = another dose, or the depositor's remark.

SMILES	Abs 340nm	Fluor 339 460	MK inhibit	DPM-DC inhibit	NADH coupling	PMK inhibit
COc1ccc(OC)c2c1CCC2=O	–	2.3	–	·	–	–
COc1ccc(C(=O)N2CCC(C(=O)Nc3ccc(OC)c(OC)c3)CC2)cc1	–	–	–	–	–	–
Fc1ccc(Cn2nnnc2CN2CCc3ccccc3C2)cc1	–	–	–	–	–	–
CCOc1nc(-c2ccccc2)ccc1-c1noc(-c2ccc(OC)c(OC)c2)n1	–	–	–	+[fluoresces]	–	–
Cc1cccn2c(=O)c(C=NCc3ccccc3)c(NCCO)nc12	–	3.62	–	–	–	–
CCOC(=O)Cc1csc(-n2sc3ccccc3c2=O)n1	–	–	67	+	–	–
O=C(O)c1ccc2cccc(Cl)c2c1O	–	2.5	–	–	–	–
Cc1cc(NC(=O)COC(=O)COc2ccc3c(c2)CCC3)no1	–	–	–	–	–	–
CN(C)CCNc1nc(-c2ccco2)c2c(c1C#N)CC(C)(C)OC2	–	2.2	–	·	–	–
CCN(CC)CCNC(=O)c1c(O)c2cc(OC)c(OC)cc2[nH]c1=O	–	–	–	–	–	–
O=C(NC1CCCCC1)C1CCN(S(=O)(=O)N2CCOCC2)CC1	–	–	–	–	–	–
C=CCn1c(=N)c(C(=O)NCCCOC)cc2c(=O)n3ccccc3nc21	–	3.72	–	·	–	–
O=c1[nH]cnc2c1oc1ccccc12	–	–	–	–	–	–
CCOCc1cc(C)[nH]c(=O)c1C#N	–	4.5	–	·	–	–
CCOC(=O)c1ccc(Oc2c(C)oc3c(CN4CCN(C)CC4)c(O)ccc3c2=O)cc1	–	3.86	–	·	–	–
CC(=O)Oc1ccc2cc(-c3nc4ccccc4n3C)c(=O)oc2c1	–	2.14	–	·	–	–
O=C(NCc1cccs1)c1cnn2cccnc12	–	2.1	–	–	–	–
CCOc1cc(C)c(Cl)cc1S(=O)(=O)NCC1CCCO1 (stereo not drawn)	–	–	–	–	–	–
O=C(O)CC(CNS(=O)(=O)c1ccccc1)c1ccccc1 (stereo not drawn)	–	–	–	–	–	–
O=C(Nn1c(C2CC2)nc2ccccc2c1=O)c1ccco1	–	–	–	–	–	55
C(=N\C(/N=C/c1ccco1)c1ccco1)/c1ccco1	–	2.05	–	–	–	–
CC1Cn2c(nnc2-c2cc3ccccc3cc2O)S1 (stereo not drawn)	–	2.9	–	–	–	–
Cc1cc(C)n2nc(C(=O)NCc3ccco3)nc2n1	–	–	–	–	–	–
Cc1cccc(C)c1N1CCN(S(=O)(=O)c2ccc(F)cc2)CC1	–	–	–	–	–	–
CCOc1ccccc1NC(=O)Cn1cnc2c(cnn2-c2ccc(C)c(C)c2)c1=O	–	–	–	–	–	–
SMILES	Abs 340nm	Fluor 339 460	MK inhibit	DPM-DC inhibit	NADH coupling	PMK inhibit
CCn1c(CNc2ccc(F)cc2)nnc1SCC(=O)Nc1ccc(OC)cc1OC	–	–	–	–	–	–
Cc1c(C)c2cc(Cl)c(OCc3nn[nH]n3)cc2oc1=O	–	3.78	–	·	–	–
COCCCNC(=O)CCC(=O)Nc1ccc2nc(N3CCOCC3)cc(C)c2c1	–	4.7	–	·	–	–
COc1ccc(-c2nc3cc(NC(=O)Cc4ccc(OC)c(OC)c4)ccc3o2)cc1	–	2.6	–	·	–	–
CCOC(=O)C1=C(C)NC(=O)NC1c1c(OCC(=O)N2CCCCC2)ccc2ccccc12 (stereo not drawn)	–	–	–	–	–	–
CCCn1c(SCC(N)=O)nnc1-c1ccco1	–	–	–	–	–	–
COCCn1cc(C(=O)NCc2cccs2)c2c3ccccc3n(C)c2c1=O	–	3.47	–	–	–	–
CCCCn1c(N(CCOC(C)=O)C(C)=O)nc2ccccc21	–	–	–	–	–	–
Cc1cccn2c(=O)c3cc(C#N)c(=NC(=O)c4ccc5c(c4)OCO5)n(CC(C)C)c3nc12	–	2.5	–	+	–	–
CCOC(=O)c1cnn2c(C(F)(F)F)cc(-c3cn(C)nc3C)nc12	–	3.7	–	·	–	–
Cc1nn2c(N3CCCC3)cc(C(C)C)nc2c1-c1ccccc1	–	2.1	–	–	–	–
CCCS(=O)(=O)N1CCN(Cc2ccccc2OCC)CC1	–	–	–	–	–	–
COC(=O)Cc1ccc2c3ccccc3n(C)c2c1	–	–	–	–	–	–
CCN(c1c(C)n(C)n(-c2ccccc2)c1=O)S(C)(=O)=O	–	–	–	–	–	–
c1ccc2c(c1)[nH]c1c(N3CCSCC3)ncnc12	–	–	–	·	–	–
Cn1c(SCC2CCCCC2)nnc1-c1ccncc1	–	–	–	–	–	–
CCOc1ccc(N(CC(=O)Nc2ccc(F)c(F)c2)S(=O)(=O)c2c(C)noc2C)cc1	–	–	–	+	–	–
NC1C2CN(c3nc4c(cc3F)c(=O)c(C(=O)O)cn4-c3ccc(F)cc3F)CC12 (stereo not drawn)	–	2.1	–	–	–	–
CSc1nc(N(CCO)CCO)c2sc3nc(-c4ccco4)c4c(c3c2n1)CCC4	–	2.27	–	·	–	–
CC(=O)N=c1c(C#N)cc2c(=O)n3cccc(C)c3nc2n1CC(C)C	–	3.86	–	·	–	–
COc1ccc2[nH]c(=O)c(C(c3nnnn3CC3CCCO3)N3CCc4ccccc4C3)cc2c1 (stereo not drawn)	–	3	–	–	–	–
CCN(CC)C(=O)C1CCCN(Cc2ccc(F)c(F)c2)C1 (stereo not drawn)	–	–	–	–	–	–
CCOc1nc(-c2ccc(OC)cc2)ccc1-c1noc(-c2cccnc2)n1	–	–	–	–	–	–
COc1ccc(N(CC(=O)N2CCCC(C)C2)S(=O)(=O)c2c(C)nn(C)c2C)cc1 (stereo not drawn)	–	–	–	–	–	–
CCOC(=O)c1nn(-c2ccccc2)c(=O)c2c(N)scc12	–	–	–	–	–	–
SMILES	Abs 340nm	Fluor 339 460	MK inhibit	DPM-DC inhibit	NADH coupling	PMK inhibit
Cc1ccc2oc(-c3ccc(NC(=O)c4cccnc4)cc3)nc2c1	–	2.1	–	–	–	–
COc1ccc2cc(CN(CCCN3CCOCC3)Cc3nnnn3C3CCCCC3)c(=O)[nH]c2c1	–	–	–	–	–	–
Cc1cccc(N(C)S(=O)(=O)c2ccc3[nH]c(=O)c(=O)[nH]c3c2)c1	–	–	–	–	–	–
O=c1ccc2c(o1)/C(=C/C=C(Cl)Cl)CCC2	–	–	–	–	–	–
COc1ccc(OC)c(-n2c(-c3cccc(O)c3)n[nH]c2=S)c1	–	–	66.0	–	–	–
O=C(c1cccc(C(=O)N2CCN(c3ccccc3F)CC2)n1)N1CCN(c2ccccc2F)CC1	–	–	–	–	–	–

High-throughput results: PubChem, SRMLSC
